Data published in PubChem BioAssay.
Values joined by “and” are separate entries in the source; they are usually repeats but may differ in a detail not shown here. Identical values can stand only once. Records with an inconclusive call do not appear. For some of these results: Measured potencies and affinities stand elsewhere. Active and inactive are the calls of the source.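 The calls were made as follows, unless noted: active = at least 20% inhibition of 6-phosphogluconate dehydrogenase activity; inactive = the rest.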

Columns and labels:
[1] = P. berghei load reduction in hepatocytes – cell-based, HepG2, luciferase luminescence, HepG2 viability, primary screen (AID 624349; in the data active = parasite load remaining mostly below about 12%, no sharp cut-off; inactive = mostly above about 10%;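 also: 100% = mean of DMSO negative control wells on the same plate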); details: P. berghei liver stage in HepG2, luciferase luminescence, concentration not given here; parasite load remaining: stronger effect = lower value; viability: measured here: HepG2 viability without parasites
[2] = molecular target: 6-phosphogluconate dehydrogenase, decarboxylating (Homo sapiens) (UniProt P52209); assay: inhibition of human phosphogluconate dehydrogenase – biochemical, recombinant enzyme, NADPH absorbance, primary screen (AID 1159550); details: recombinant 6PGD, NADPH absorbance 341 nm; at 10 µM; stronger effect = higher value
6-phosphogluconate dehydrogenase, decarboxylating (Homo sapiens), sequence (P52209 whole entry, looked up): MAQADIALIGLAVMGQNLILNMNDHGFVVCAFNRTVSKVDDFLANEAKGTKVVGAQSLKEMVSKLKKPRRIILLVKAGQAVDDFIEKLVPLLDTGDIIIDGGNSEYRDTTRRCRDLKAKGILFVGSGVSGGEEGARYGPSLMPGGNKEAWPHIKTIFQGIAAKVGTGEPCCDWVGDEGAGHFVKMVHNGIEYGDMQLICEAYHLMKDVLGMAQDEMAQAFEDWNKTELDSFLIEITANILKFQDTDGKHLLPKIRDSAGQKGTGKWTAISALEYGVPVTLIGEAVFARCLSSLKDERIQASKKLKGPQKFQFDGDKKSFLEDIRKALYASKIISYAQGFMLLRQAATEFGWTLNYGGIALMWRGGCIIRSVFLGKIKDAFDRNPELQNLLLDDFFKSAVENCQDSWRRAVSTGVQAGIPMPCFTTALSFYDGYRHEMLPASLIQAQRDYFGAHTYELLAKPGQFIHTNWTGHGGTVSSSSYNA

[3] = EMT-state selective cytotoxicity in co-culture – imaging, PC-3E GFP, TEM4-18 mCherry, primary screen (AID 1345086;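 active = compounds killing one labelled cell type while sparing the other, by normalised counts and ratio limits, not self-fluorescent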;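 as to all read-outs here: cells exposed to compound for 72 h before imaging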;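 as to red/green cell ratio (normalised): normalised mesenchymal count divided by normalised epithelial count so high means epithelial killing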); details: PC-3E GFP / TEM4-18 mCherry co-culture, imaging cell counts, at 1 µM; for red/green cell ratio (normalised): actives lie on both sides, counts scaled to control wells, 1 = unselective
[4] = molecular target: Mitogen-activated protein kinase 7 (Homo sapiens) (UniProt Q13164); assay: Gal4-ERK5 driven luciferase induction – cell-based, HTS, primary screen (AID 1508626;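 active = luciferase signal above three times the same-plate solvent-only control wells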;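 also: luciferase driven by Gal4-ERK5 fusion binding five Gal4 sites before minimal TATA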); details: HeLa Gal4-ERK5 transactivation, 18 h, at 5 µM, stronger effect = higher value
Mitogen-activated protein kinase 7 (Homo sapiens), sequence (Q13164 whole entry, looked up, the tested form may be a part): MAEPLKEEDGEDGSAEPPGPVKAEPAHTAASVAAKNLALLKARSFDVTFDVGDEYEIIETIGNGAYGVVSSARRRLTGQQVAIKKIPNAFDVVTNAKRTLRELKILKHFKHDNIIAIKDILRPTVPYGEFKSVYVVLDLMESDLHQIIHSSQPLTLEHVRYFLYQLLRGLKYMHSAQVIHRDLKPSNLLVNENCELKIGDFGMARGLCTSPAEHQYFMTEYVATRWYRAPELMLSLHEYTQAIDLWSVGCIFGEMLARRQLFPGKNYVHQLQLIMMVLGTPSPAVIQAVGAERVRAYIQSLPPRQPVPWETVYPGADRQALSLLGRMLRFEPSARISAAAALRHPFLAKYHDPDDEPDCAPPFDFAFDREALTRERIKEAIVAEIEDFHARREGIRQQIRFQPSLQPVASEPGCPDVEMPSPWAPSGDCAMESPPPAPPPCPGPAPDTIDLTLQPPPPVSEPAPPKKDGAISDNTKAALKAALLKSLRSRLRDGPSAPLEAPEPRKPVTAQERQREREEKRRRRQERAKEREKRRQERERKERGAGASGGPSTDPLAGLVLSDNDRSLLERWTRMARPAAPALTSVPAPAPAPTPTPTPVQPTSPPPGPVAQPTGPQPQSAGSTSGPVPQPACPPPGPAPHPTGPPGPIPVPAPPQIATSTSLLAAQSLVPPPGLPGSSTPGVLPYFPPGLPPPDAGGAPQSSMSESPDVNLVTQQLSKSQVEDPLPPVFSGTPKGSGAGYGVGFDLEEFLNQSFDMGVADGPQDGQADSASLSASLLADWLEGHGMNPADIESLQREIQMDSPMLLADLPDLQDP

[5] = blockers of polyQ-driven CASP3 activation – cell-based (AID 1583); details: polyglutamine-induced caspase-3 activation, cell assay; stronger effect = higher value;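 tested at 10 µM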
[6] = yeast 75Q aggregation reduction – 75Q-TubU reporter (AID 1593); details: Yeast 75Q polyglutamine aggregation reporter
[7] = restoration of touch response, mutant HTT neurons – whole organism, C. elegans mechanosensory neurons, N-terminal huntingtin (AID 1599); details: C. elegans polyQ-huntingtin mechanosensory neurons, stronger effect = higher value
[8] = blockers of cytochrome c efflux from mitochondria – biochemical, purified mitochondria (AID 1603); details: stronger effect = lower value;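 also: mouse liver mitochondria challenged with calcium chloride; signal normalized to the plate average as 100%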
[9] = polyglutamine aggregate formation blockers (AID 1604); details: polyglutamine-induced protein aggregation inhibition assay; stronger effect = higher value; tested at 2.5 µM
[10] = glutamate transport activators, MN-1 cells, MN-1 cell line (AID 1612); details: MN-1 motor neuron cells, stronger effect = higher value;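 also: tested at 1 µM final; 0% = mean of DMSO vehicle wells on each plate; positive means more glutamate uptake than control and negative means less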
[11] = GFP-Q80 aggregate reduction, neuronal-like cells, cell-based, NGF-treated PC12, GFPQ80 (AID 1614); details: PC12 NGF-treated GFP-polyQ80 inclusion reduction;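 also: lower means fewer inclusions and 0 means no inclusions at all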
[12] = 75Q-TubH aggregate inhibition, S. cerevisiae, yeast (AID 1616); details: S. cerevisiae 75Q-TubH polyglutamine aggregation suppression; stronger effect = higher value
[13] = molecular target: ATP-dependent translocase ABCB1 (Homo sapiens) (UniProt P08183); assay: P-glycoprotein substrate transport blockade – cell-based (AID 377; in the data active = fluorescence slope change above about 50%); details: MDR1-expressing cells, fluorescent substrate accumulation slope; stronger effect = higher value; concentration not given here
ATP-dependent translocase ABCB1 (Homo sapiens), sequence (P08183 whole entry, looked up): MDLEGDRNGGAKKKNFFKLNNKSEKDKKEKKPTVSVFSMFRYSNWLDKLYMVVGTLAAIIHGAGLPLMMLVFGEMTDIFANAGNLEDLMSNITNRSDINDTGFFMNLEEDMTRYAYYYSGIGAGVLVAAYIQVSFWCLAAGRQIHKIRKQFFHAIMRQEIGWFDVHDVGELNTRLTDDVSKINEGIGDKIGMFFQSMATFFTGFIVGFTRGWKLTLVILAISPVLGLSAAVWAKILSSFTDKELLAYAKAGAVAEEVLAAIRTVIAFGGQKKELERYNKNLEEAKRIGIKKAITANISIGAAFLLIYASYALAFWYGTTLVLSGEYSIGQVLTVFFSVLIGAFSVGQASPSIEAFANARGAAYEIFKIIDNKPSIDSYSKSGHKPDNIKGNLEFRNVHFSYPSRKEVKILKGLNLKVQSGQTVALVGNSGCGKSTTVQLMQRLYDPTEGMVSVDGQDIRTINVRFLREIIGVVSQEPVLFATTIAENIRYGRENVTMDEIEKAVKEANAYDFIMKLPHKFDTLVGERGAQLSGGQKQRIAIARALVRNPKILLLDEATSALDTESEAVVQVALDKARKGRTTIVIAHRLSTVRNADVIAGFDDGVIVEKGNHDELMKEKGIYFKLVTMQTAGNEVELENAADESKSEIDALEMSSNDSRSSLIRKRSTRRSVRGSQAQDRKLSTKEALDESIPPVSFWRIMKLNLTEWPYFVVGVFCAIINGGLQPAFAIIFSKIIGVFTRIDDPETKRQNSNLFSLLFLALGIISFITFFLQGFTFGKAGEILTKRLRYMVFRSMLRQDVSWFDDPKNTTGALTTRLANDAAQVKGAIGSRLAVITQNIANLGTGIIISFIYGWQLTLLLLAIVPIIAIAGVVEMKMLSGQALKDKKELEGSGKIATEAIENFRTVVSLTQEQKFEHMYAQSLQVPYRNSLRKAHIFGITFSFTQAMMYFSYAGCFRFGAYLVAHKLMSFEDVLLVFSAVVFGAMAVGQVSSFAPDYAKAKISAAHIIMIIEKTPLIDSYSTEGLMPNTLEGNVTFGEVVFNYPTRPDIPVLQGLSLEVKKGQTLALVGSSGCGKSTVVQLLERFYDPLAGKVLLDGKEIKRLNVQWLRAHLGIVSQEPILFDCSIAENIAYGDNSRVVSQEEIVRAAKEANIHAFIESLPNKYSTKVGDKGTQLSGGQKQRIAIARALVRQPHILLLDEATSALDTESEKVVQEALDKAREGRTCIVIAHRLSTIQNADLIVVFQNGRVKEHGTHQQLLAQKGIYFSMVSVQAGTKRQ

[14] = compounds altering viability of human ES cells (AID 493140; call rule not given here;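 also: cells exposed to compounds for four days before counting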); details: human embryonic stem cell survival screen; stronger effect = higher value
[15] = compounds altering circadian rhythm period length – cell-based, LOPAC library, luminescence reporter (AID 2774; call rule not given here;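 also: values are relative to mean of DMSO wells on each plate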); details: circadian reporter cells, at 7 µM, actives lie on both sides
[16] = tested on: Hepatitis C virus NS3 helicase; assay: blockers of NS3h binding to ssDNA – biochemical, fluorescence polarization, LOPAC1280 library, primary screen (AID 687035; in the data active = inhibition above about 37%); details: Purified HCV NS3 helicase, Cy5-dT15 ssDNA binding fluorescence polarization; stronger effect = higher value; concentration not given here
[17] = compounds altering Cy5-DNA-NS3h complex signal – biochemical, LOPAC1280, artefact control for HCV NS3 helicase inhibitor project (AID 687037; call rule not given here); details: Cy5-DNA-NS3h complex fluorescence interference counterscreen
[18] = tested on: Aerobactin synthetase IucA (Klebsiella pneumoniae); assay: inhibition of K. pneumoniae IucA enzyme – biochemical, Tocris library, absorbance (AID 1345561; call rule not given here;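 also: 100% = enzyme without compound and 0% = no enzyme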); details: purified IucA enzyme assay, absorbance (OD) read-out; stronger effect = lower value;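 tested at 8 µM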
[19] = viability loss in pontine glioma line – cell-based, SU-DIPG-XVII, MIPE5.0, CellTiter-Glo, qHTS, dose response (AID 1347060; cut-off not given, nearly all actives have AC50 up to about 26 µM); details: CellTiter-Glo ATP luminescence
[20] = viability loss in pontine glioma line – cell-based, JHH-DIPG-1, MIPE4.0, CellTiter-Glo, qHTS, dose response (AID 1347062; cut-off not given, nearly all actives have AC50 up to about 27 µM); details: JHH-DIPG-1 viability, CellTiter-Glo ATP luminescence
[21] = viability loss in pontine glioma line – cell-based, SU-DIPG-IV, MIPE4.0, CellTiter-Glo, qHTS, dose response (AID 1347063; cut-off not given, nearly all actives have AC50 up to about 30 µM;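 also: compound exposure lasted 48 hours before the viability readout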); details: CellTiter-Glo ATP luminescence
[22] = viability loss in pontine glioma line – cell-based, SU-DIPG-XIII, MIPE5.0, CellTiter-Glo, qHTS, dose response (AID 1347064; cut-off not given, nearly all actives have AC50 up to about 23 µM); details: CellTiter-Glo ATP luminescence
[23] = viability loss in pontine glioma line – cell-based, SU-DIPG-XXV, MIPE5.0, CellTiter-Glo, qHTS, dose response (AID 1347065; cut-off not given, nearly all actives have AC50 up to about 26 µM;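 also: cells exposed to compound for 48 hours before ATP readout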); details: CellTiter-Glo ATP luminescence
[24] = growth inhibition of DIPG cells – cell-based, MIPE4.0 library, CellTiter-Glo luminescence, qHTS (AID 1347066; cut-off not given, nearly all actives have AC50 up to about 30 µM;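 also: cells exposed to compound for 48 hours before readout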); details: SU-DIPG-VI viability, CellTiter-Glo ATP luminescence
[25] = JHH-DIPG-1 glioma cell viability, MIPE5.0 library, CellTiter-Glo luminescence, qHTS (AID 1347067; cut-off not given, nearly all actives have AC50 up to about 26 µM;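 also: cells exposed to compound for 48 hours before readout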); details: JHH-DIPG-1 glioma viability, CellTiter-Glo ATP luminescence
[26] = growth inhibition of DIPG cells – cell-based, MIPE5.0 library, qHTS (AID 1347068; cut-off not given, nearly all actives have IC50 up to about 30 µM); details: SU-DIPG-XXV viability
[27] = chitosan synthesis blockers in C. neoformans – flow cytometry, Cibacron Brilliant Red staining (AID 1347148; call rule not given here;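 also: compound exposure lasted three days at 37 degrees C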); details: Cryptococcus neoformans chitosan, stronger effect = lower value; at 10 µM unless noted
[28] = blockers of cellular phospholipid synthesis – cell-based, LOPAC library, screen 4, primary screen (AID 1347384; call rule not given here); details: animal cells, phospholipid biosynthesis inhibition screen; at 10 µM
[29] = MELAS cybrid and Rieske KO viability enhancers – cell-based, MELAS cybrids, Rieske KO mouse fibroblasts, CellTiter-Glo, primary screen (AID 1508586;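 active = mean z-score across replicates of 1.96 or higher in either the MELAS or the Rieske mutant cell line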;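 also: z relative to plate mean and SD of compound and empty wells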); details: low glucose
[30] = galactose survival enhancers in mitochondrial complex I cybrids – cell-based, galactose medium, ATP luminescence, primary screen (AID 1645843;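 active = z-score of at least 1.8 in each of two replicates, scored against plate mean and spread of sample wells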;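 also: positive z means more ATP and so rescue of galactose-driven cybrid death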); details: complex I mutant cybrid cells, 72 h, stronger effect = higher value
[31] = measured here: epithelial PC-3E GFP cell survival
[32] = measured here: mesenchymal TEM4-18 mCherry cell survival

With `COC1=CC(=O)C=C(OC)C1=O` the parasite load remaining [1] was 122% (inactive), the viability [1] was 94.3% and the inhibition [2] was 1.73% (inactive). The red/green cell ratio (normalised) [3] was 0.91 (inactive), the normalised cell number [3, 31] was 0.92 and the normalised cell number [3, 32] was 0.84. For the same compound, the luciferase signal [4] was 112 AU (inactive).

With `O=C1c2ccccc2C(=O)c2c(O)c(O)cc(O)c21` the inhibition [2] was 17.9% (inactive), the red/green cell ratio (normalised) [3] was 1.09 (inactive) and the normalised cell number [3, 31] was 0.94. The normalised cell number [3, 32] was 1.02 and the luciferase signal [4] was 100 AU (inactive).

In the case of `COC(=O)c1c(C)cc(O)cc1O`, the inhibition [2] is reported as 7.84% (inactive), the red/green cell ratio (normalised) [3] is reported as 1.06 (inactive) and the normalised cell number [3, 31] is reported as 0.91. For the same compound, the normalised cell number [3, 32] was 0.97 and the luciferase signal [4] was 36 AU (inactive).

`COc1cc(OC)c2ccc(=O)oc2c1` showed an inhibition [5] of -1.21%, a score [6] of 0.96 and a rescue above control [7] of 0.64. The cytochrome c release ratio [8] was 0.64, the inhibition of aggregation [9] was 96.2% and the glutamate uptake change [10] was -7.62%. For the same compound, the inclusion score [11] was 2, the aggregation suppression score [12] was 0.869 and the parasite load remaining [1] was 128% (inactive). For the same compound, the viability [1] was 69.7%, the inhibition [2] was 9.07% (inactive) and the red/green cell ratio (normalised) [3] was 1.1 (inactive). For the same compound, the normalised cell number [3, 31] was 0.96, the normalised cell number [3, 32] was 1.05 and the luciferase signal [4] was 64 AU (inactive).

`N#Cc1ccc2c(c1)N(CCCN1CCC(O)CC1)c1ccccc1S2` gave an inhibition [5] of -41.8%, a score [6] of 1.21 and a rescue above control [7] of 2.76. It also gave a cytochrome c release ratio [8] of 0.74, an inhibition of aggregation [9] of 41.2% and a glutamate uptake change [10] of 8.34%. For the same compound, the aggregation suppression score [12] was 1.12, the parasite load remaining [1] was 134% (inactive) and the viability [1] was 87.2%. The inhibition [2] was -2.33% (inactive), the red/green cell ratio (normalised) [3] was 1.05 (inactive) and the normalised cell number [3, 31] was 0.87. The normalised cell number [3, 32] was 0.92 and the luciferase signal [4] was 96 AU (inactive).

Compound `O=C1c2ccc(O)c(O)c2C(=O)c2c(O)ccc(O)c21` has an inhibition [5] of -8.08%, a score [6] of 1.47 and a cytochrome c release ratio [8] of 0.18. It also gave an inhibition of aggregation [9] of 38.2%, a glutamate uptake change [10] of 32% and an aggregation suppression score [12] of 0.505. The inhibition [2] was 4.26% (inactive), the red/green cell ratio (normalised) [3] was 1.12 (inactive) and the normalised cell number [3, 31] was 0.82. For the same compound, the normalised cell number [3, 32] was 0.92 and the luciferase signal [4] was 76 AU (inactive).

For `C[C@]12CCC3c4ccc(OS(=O)(=O)O)cc4CCC3C1CC[C@H]2O` (stereo partly drawn), the inhibition [5] was 8.2%, the score [6] was 1.49 and the rescue above control [7] was 11.3. The cytochrome c release ratio [8] was 0.9, the inhibition of aggregation [9] was 68.5% and the glutamate uptake change [10] was -12.2%. The inclusion score [11] was 2, the aggregation suppression score [12] was 1.25 and the inhibition [2] was 3.17% (inactive). For the same compound, the red/green cell ratio (normalised) [3] was 0.87 (inactive), the normalised cell number [3, 31] was 1.3 and the normalised cell number [3, 32] was 1.13.

`CC(C)=CCc1c2c(c3occ(-c4ccc(O)c(O)c4)c(=O)c3c1O)C=CC(C)(C)O2` showed an inhibition [5] of -8.52%, a score [6] of -0.59 and a rescue above control [7] of -11.4. It also gave a cytochrome c release ratio [8] of 1.28, an inhibition of aggregation [9] of 45.6% and a glutamate uptake change [10] of 0.58%. For the same compound, the aggregation suppression score [12] was -1.07, the inhibition [2] was 10.7% (inactive) and the red/green cell ratio (normalised) [3] was 0.76 (inactive). The normalised cell number [3, 31] was 1.03, the normalised cell number [3, 32] was 0.78 and the luciferase signal [4] was 108 AU (inactive).

In the case of `COc1c2ccoc2cc2oc(C)cc(=O)c12`, the inhibition [2] is reported as 12.5% (inactive), the red/green cell ratio (normalised) [3] is reported as 0.91 (inactive) and the normalised cell number [3, 31] is reported as 1.19. For the same compound, the normalised cell number [3, 32] was 1.08 and the luciferase signal [4] was 52 AU (inactive).

In the case of `COc1c2ccoc2nc2c(OC)c(OCC(O)C(C)(C)O)ccc12` (stereo not drawn), the fluorescence slope change [13] is reported as 3.7% (inactive), the survival [14] is reported as 4.17 (inactive) and the inhibition [2] is reported as -4.68% (inactive). For the same compound, the red/green cell ratio (normalised) [3] was 0.91 (inactive), the normalised cell number [3, 31] was 1 and the normalised cell number [3, 32] was 0.92. The luciferase signal [4] was 28 AU (inactive).

For `COc1ccc2c(c1)OCC(Cc1ccc(OC)c(O)c1)C2=O` (stereo not drawn), the inhibition [2] was 13.3% (inactive), the red/green cell ratio (normalised) [3] was 0.88 (inactive) and the normalised cell number [3, 31] was 0.74. The normalised cell number [3, 32] was 0.65 and the luciferase signal [4] was 52 AU (inactive).

With `O=c1[nH]c2cc(Cl)c(Cl)cc2[nH]c1=O` the period change [15] was 0.15 h (inactive), the inhibition [2] was 1.1% (inactive) and the red/green cell ratio (normalised) [3] was 1.09 (inactive). The normalised cell number [3, 31] was 0.94, the normalised cell number [3, 32] was 1.02 and the luciferase signal [4] was 40 AU (inactive).

In the case of `COc1ccc2c(c1)OCC(Cc1ccc(OC)c(OC)c1)C2=O` (stereo not drawn), the inhibition [2] is reported as 8.36% (inactive), the red/green cell ratio (normalised) [3] is reported as 0.98 (inactive) and the normalised cell number [3, 31] is reported as 0.85. The normalised cell number [3, 32] was 0.84 and the luciferase signal [4] was 56 AU (inactive).

For `NC(=O)c1cccc(N)c1`, the inhibition [5] was -48.2%, the score [6] was 1.17 and the rescue above control [7] was -8.42. For the same compound, the cytochrome c release ratio [8] was 1.08, the inhibition of aggregation [9] was 86.1% and the glutamate uptake change [10] was 20.1%. For the same compound, the inclusion score [11] was 2, the aggregation suppression score [12] was 1.37 and the period change [15] was 0.16 h (inactive). The inhibition [16] was 0% (inactive), the fluorescence ratio (interference) [17] was 1 (inactive) and the inhibition [2] was 10.1% (inactive). For the same compound, the remaining activity [18] was 96.2% (inactive), the outcome [19] was “inactive” and the outcome [20] was “inactive”. The outcome [21] was “inactive”, the outcome [22] was “inactive” and the outcome [23] was “inactive”. The outcome [24] was “inactive”, the outcome [25] was “inactive” and the outcome [26] was “inactive”. The fold fluorescence [27] was 5.59 [at 367.2 µM] (inactive), the outcome [28] was “inactive” and the z-score ([29]; MELAS cybrid survival, CellTiter-Glo 48 h, stronger effect = higher value) was -0.453 (inactive) and -0.332 (inactive). For the same compound, the z-score ([29]; Rieske KO mouse fibroblast survival, CellTiter-Glo 72 h) was 0.178 and -0.721, the luciferase signal [4] was 104 AU (inactive) and the z-score [30] was 0.345 (inactive) and 1.35 (inactive).

`COc1cc(C)c2c(=O)cc(-c3ccccc3)oc2c1` gave an inhibition [5] of 15.2%, a score [6] of -1.86 and a rescue above control [7] of 16.3. The cytochrome c release ratio [8] was 1.19, the inhibition of aggregation [9] was 86.2% and the glutamate uptake change [10] was -16.6%. The inclusion score [11] was 1, the aggregation suppression score [12] was -0.775 and the inhibition [2] was 5.95% (inactive). For the same compound, the red/green cell ratio (normalised) [3] was 0.85 (inactive), the normalised cell number [3, 31] was 1.28 and the normalised cell number [3, 32] was 1.09.
